In all, about 40,000 compounds went through this assay and about 1,400 (3.5%) were called active.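 Rule for the calls: active = any of four per-well response measures lying three or more SD from its plate-wide compound average, in either direction; inactive = the rest, inconclusive results apart.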 Shown is part of a subset that was picked to be rich in actives.

Data on 37 compounds can be found in PubChem BioAssay AID1259245 (Vanderbilt High Throughput Screening Facility, 2017).

For this test, the target named is Voltage-dependent calcium channel gamma-2 subunit (Mus musculus) + Glutamate receptor 2 (Rattus norvegicus) (UniProt O88602+P19491). As to the kind of experiment: AMPAR-TARP gamma-2 complex positive or negative modulation – cell-based, membrane potential dye, primary screen (AID 1259245). To be noted: HEK293 GluA2+stargazin, membrane potential dye (FDSS), glutamate EC50, at 30 µM, hits were called plate by plate, in both directions; compound max-min signal: compound-alone response (agonism); glutamate slope, % of max: measured here: glutamate response slope, % max.
Chain of Voltage-dependent calcium channel gamma-2 subunit (Mus musculus) + Glutamate receptor 2 (Rattus norvegicus) (O88602 whole entry, looked up): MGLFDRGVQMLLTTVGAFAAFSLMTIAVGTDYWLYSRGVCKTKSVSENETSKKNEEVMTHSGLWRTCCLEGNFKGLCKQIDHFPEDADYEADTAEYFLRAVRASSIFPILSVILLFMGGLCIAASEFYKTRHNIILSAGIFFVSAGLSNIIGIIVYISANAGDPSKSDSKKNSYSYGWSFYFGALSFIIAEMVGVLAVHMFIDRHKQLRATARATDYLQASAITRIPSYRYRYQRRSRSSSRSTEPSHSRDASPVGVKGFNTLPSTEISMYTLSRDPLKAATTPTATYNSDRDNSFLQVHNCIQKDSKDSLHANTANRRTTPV
Chain of Voltage-dependent calcium channel gamma-2 subunit (Mus musculus) + Glutamate receptor 2 (Rattus norvegicus) (P19491 whole entry, looked up): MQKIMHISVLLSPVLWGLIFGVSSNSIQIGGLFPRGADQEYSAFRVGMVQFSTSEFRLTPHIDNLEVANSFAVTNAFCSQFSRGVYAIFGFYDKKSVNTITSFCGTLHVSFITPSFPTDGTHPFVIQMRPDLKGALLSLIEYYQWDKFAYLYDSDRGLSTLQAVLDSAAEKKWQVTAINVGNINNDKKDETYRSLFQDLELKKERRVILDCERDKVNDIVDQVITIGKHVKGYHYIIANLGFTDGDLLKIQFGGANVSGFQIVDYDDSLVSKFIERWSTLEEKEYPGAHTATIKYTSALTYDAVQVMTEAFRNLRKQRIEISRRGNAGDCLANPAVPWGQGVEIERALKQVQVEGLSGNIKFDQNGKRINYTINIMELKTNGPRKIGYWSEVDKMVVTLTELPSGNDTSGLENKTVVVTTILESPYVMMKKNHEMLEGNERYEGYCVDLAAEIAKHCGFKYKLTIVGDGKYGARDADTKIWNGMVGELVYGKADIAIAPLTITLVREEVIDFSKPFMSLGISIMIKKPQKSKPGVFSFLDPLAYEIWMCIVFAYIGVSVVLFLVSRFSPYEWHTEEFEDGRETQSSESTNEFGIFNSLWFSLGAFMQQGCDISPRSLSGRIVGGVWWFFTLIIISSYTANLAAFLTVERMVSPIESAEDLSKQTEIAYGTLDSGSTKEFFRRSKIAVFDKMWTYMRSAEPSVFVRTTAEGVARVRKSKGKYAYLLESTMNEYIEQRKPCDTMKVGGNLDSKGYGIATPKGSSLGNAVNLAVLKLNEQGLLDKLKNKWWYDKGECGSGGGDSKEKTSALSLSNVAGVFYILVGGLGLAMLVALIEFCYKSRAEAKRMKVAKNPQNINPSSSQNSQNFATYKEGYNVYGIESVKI
As to `CCc1ccccc1NC(=O)NCCOc1ccc2nnc(-c3cccc(F)c3)n2n1`, the compound max-min signal stood at 0.131; the glutamate response, % of max is 41.1% (active); the glutamate slope, % of max came out at 52.3%.
As to `O=C(NC1CCCCCC1)c1ccc(S(=O)(=O)c2ccccc2)nc1`, the compound max-min signal amounted to 0.0387; the glutamate response, % of max was 28.2% (inactive); the glutamate slope, % of max is 47.7%.
In the case of `CCOc1ccc2nc(NC(=O)c3ccc(S(=O)(=O)N(C)C)o3)sc2c1`, the compound max-min signal was determined as 0.115; the glutamate response, % of max was 31.5% (inactive); the glutamate slope, % of max was determined as 54.4%.
In the same order, the values of `COc1ccc(OC)c(-c2ccc(=O)n(CC(=O)N3CCOCC3)n2)c1` are 0.0773, 62.3% (inactive) and 97.9%.
Take `O=C(c1ccc(Cl)c(N2C(=O)CCS2(=O)=O)c1)N1CCc2ccccc2C1`: the compound max-min signal came to 0.0843; the glutamate response, % of max is 26.4% (inactive); the glutamate slope, % of max was found to be 47.6%.
In the same order, the values of `O=C(Nc1ccc2c(c1)OCO2)c1ccc(S(=O)(=O)N2CCCCCC2)cc1` are 0.123, 36.1% (inactive) and 60.4%.
With `COc1cn(CC(=O)Nc2ccc(NC(C)=O)cc2)c(CSc2ncccn2)cc1=O`, the compound max-min signal turned out to be 0.0519; the glutamate response, % of max was 26.3% (inactive); the glutamate slope, % of max is 40.3%.
In the same order, the values of `CC(NC(=O)C12CC3CC(CC(C3)C1)C2)C(=O)N/N=C/c1ccc([N+](=O)[O-])o1` (stereo unspecified) are 0.133, 27.9% (inactive) and 52.7%.
Take `COc1ccc2nc(N(CCN3CCOCC3)C(=O)c3ccc([N+](=O)[O-])o3)sc2c1`: the compound max-min signal stood at 0.173; the glutamate response, % of max was 42.6% (active); the glutamate slope, % of max came out at 68.7%.
On the same counts, the results for `c1nc(N2CCN(Cc3ccc4c(c3)OCO4)CC2)c2c3c(sc2n1)CCCC3` are 0.0914, 49% (inactive) and 68.7%.
In the same order, the values of `COCC(C)(O)CNC(=O)Cc1cccc(C)c1` (stereo unspecified) are 0.0936, 4.21% (active) and 14.9%.
On the same counts, the results for `Cc1c(C)n2c3c(=O)n(C/C=C/c4ccccc4)c(=O)n(C)c3nc2n1-c1ccccc1O` are 0.0773, 13.8% (inactive) and 35.4%.
As to `Cc1cc(C(=O)Nc2nc(-c3cccs3)cs2)on1`, the compound max-min signal worked out at 0.0444; the glutamate response, % of max was 13.4% (inactive); the glutamate slope, % of max came to 25.9%.
For `CCOC(=O)CNC(=O)C(=O)c1c(C)[nH]c2ccccc12`, the compound max-min signal is 0.14; the glutamate response, % of max was 51.3% (inactive); the glutamate slope, % of max was 67.4%.
On the same counts, the results for `COc1ccc(-c2ccc(N3CCN(C(=O)c4ccc(=O)[nH]n4)CC3)nn2)cc1` are 0.0223, 13.3% (inactive) and 24.1%.
Regarding `Cc1nn(-c2ccccc2)c2ncc(C(=O)Nc3ccc(F)cc3F)c(Cl)c12`, the compound max-min signal was 0.0815; the glutamate response, % of max is 20.8% (inactive); the glutamate slope, % of max was 43.5%.
In the same order, the values of `O=C(NC(=S)Nc1ccc(S(=O)(=O)N2CCOCC2)cc1)c1sc2ccccc2c1Cl` are 0.0349, 29.8% (inactive) and 52.2%.
In the case of `Cc1nc(-c2cccs2)c(CCC(=O)NCc2ccc3c(c2)OCO3)s1`, the compound max-min signal amounted to 0.114; the glutamate response, % of max is 10.6% (active); the glutamate slope, % of max turned out to be 25.8%.
On the same counts, the results for `COc1ccc(N2CCN(CCNS(=O)(=O)c3ccc(Cl)s3)CC2)cc1` are 0.131, 37.9% (inactive) and 47.8%.
In the same order, the values of `COc1ccc2nc(N(CCN3CCOCC3)C(=O)c3ccccc3S(C)(=O)=O)sc2c1` are 0.0288, 22.5% (inactive) and 42.4%.
As to `COc1ccc(CCS(=O)(=O)Nc2ccc3c(c2)N(C(C)=O)CC3)cc1`, the compound max-min signal was found to be 0.0917; the glutamate response, % of max is 25.2% (inactive); the glutamate slope, % of max was determined as 47.2%.
Turning to `Cc1ccc(S(=O)(=O)Nc2ccccc2C(=O)Nc2ccc3c4c(cccc24)CC3)cc1`, the compound max-min signal stood at 0.105; the glutamate response, % of max is 43.6% (inactive); the glutamate slope, % of max worked out at 62.4%.
In the case of `Cc1cccc(Nc2ccc(N3CCN(S(=O)(=O)c4cccs4)CC3)nn2)n1`, the compound max-min signal came out at 0.445; the glutamate response, % of max was 13.5% (active); the glutamate slope, % of max came to 21.9%.
Regarding `O=c1oc2ccc(Cl)cc2cc1S(=O)(=O)c1ccccc1F`, the compound max-min signal worked out at 0.0854; the glutamate response, % of max is 39.3% (inactive); the glutamate slope, % of max is 60%.
Regarding `Cn1cccc1C(O)CNC(=O)C1(c2ccccc2)CCOCC1` (stereo unspecified), the compound max-min signal was 0.0879; the glutamate response, % of max is 49.3% (inactive); the glutamate slope, % of max amounted to 62.9%.
With `Cc1nc2ccccn2c1C(=O)NCC(O)(c1ccccc1)C(F)(F)F` (stereo unspecified), the compound max-min signal stood at 0.141; the glutamate response, % of max is 14.1% (inactive); the glutamate slope, % of max was found to be 49.7%.
On the same counts, the results for `Cc1nc2ccccc2c(=O)n1-c1cccc(NC(=O)CCC2CCCCC2)c1` are 0.0678, 11% (inactive) and 28.2%.
Take `Cc1cc(C)cc(-n2c(SCC#N)nc3cc(C(=O)NC4CCCC4)ccc3c2=O)c1`: the compound max-min signal came out at 0.127; the glutamate response, % of max was 50.2% (inactive); the glutamate slope, % of max amounted to 72.1%.
For `CCOC(=O)N1CCN(/C=C(\C#N)C(=O)Nc2ccccc2)CC1`, the compound max-min signal came out at 0.158; the glutamate response, % of max is 47.6% (inactive); the glutamate slope, % of max is 78%.
For the compound `CCN(CC)C(=O)C(=O)c1cn(CC(=O)N2CCOCC2)c2ccccc12`, the compound max-min signal was 0.0509; the glutamate response, % of max was 31.2% (inactive); the glutamate slope, % of max is 53.3%.
On the same counts, the results for `CCCn1c(N2CCC(C(N)=O)CC2)nc2c1c(=O)n(C)c(=O)n2C` are 0.0828, 24.8% (inactive) and 45.3%.
In the same order, the values of `COc1nn(C)cc1C(=O)NCC(=O)Nc1cccc(C)c1C` are 0.067, -0.69% (active) and 4.95%.
`Cc1cc(NC(=O)C(C)Oc2ccccc2)n(-c2nc3c(cnn3-c3ccc(C)c(C)c3)c(=O)[nH]2)n1` (stereo unspecified): the compound max-min signal was found to be 0.407; the glutamate response, % of max is 19.4% (active); the glutamate slope, % of max turned out to be 19.7%.
`COc1cc(C(=O)Nc2nnc(-c3ccc(SC)cc3)o2)cc(OC)c1OC`: the compound max-min signal was determined as 0.0956; the glutamate response, % of max was 30.8% (inactive); the glutamate slope, % of max was determined as 51.3%.
In the same order, the values of `CC(Oc1ccccc1)C(=O)N1CCN(c2ncnc3c2nnn3-c2ccc(Cl)cc2)CC1` (stereo unspecified) are 0.0923, 46% (inactive) and 58.4%.
As for `COc1ccc(C(CNC(=O)c2cc(C)cc(C)c2)N2CCOCC2)cc1` (stereo unspecified), the compound max-min signal worked out at 0.0728; the glutamate response, % of max is 37.2% (inactive); the glutamate slope, % of max was 50.1%.
As for `COC(=O)c1ccc(NC(=O)CSc2nc(-c3ccccc3)c(N)s2)cc1`, the compound max-min signal was found to be 0.12; the glutamate response, % of max is 38.3% (inactive); the glutamate slope, % of max was determined as 63%.
